# Experimental data as given in PubChem BioAssay AID1159580 (chemical genetic matrix, 2015).
# Out of some 5,500 compounds screened, about 2,000 (36%) were called active. About 18% were inconclusive and are not listed. The list shows a part of the results. A number with no mark means an inactive call. Rule as the data show it: active = normalized growth mostly below about 0.91 (no sharp cut-off); inconclusive = no clear call, values can overlap the other calls; inactive = mostly above about 0.92.
# Assay: chemical genetic growth profiling, strain panel (AID 1159580);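 also: tested at 20 µM; growth read once vehicle control cultures reached saturation at 30 °C; 1 = growth at the plate median or of vehicle wells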
# Conditions: growth OD
smiles,measurement,setting,value
O=c1c(O)c(-c2ccc(O)c(O)c2)oc2cc(O)ccc12,normalized growth,"S. cerevisiae deletion strains, locus YKL009W, strain mrt4, stronger effect = lower value",1.03
same,normalized growth,"S. cerevisiae deletion strains, locus YKL068W, stronger effect = lower value",0.99
same,normalized growth,"S. cerevisiae deletion strains, locus YKL085W, strain MDH1 (second series), stronger effect = lower value",1
same,normalized growth,"S. cerevisiae deletion strains, locus YKL085W, strain MDH1, stronger effect = lower value",1
same,normalized growth,"S. cerevisiae deletion strains, locus YKL160W, strain elf1, stronger effect = lower value",0.982
same,normalized growth,"S. cerevisiae deletion strains, locus YKL190W, strain CNB1, stronger effect = lower value",0.881 (active)
same,normalized growth,"S. cerevisiae deletion strains, locus YKR001C, strain vps1, stronger effect = lower value",0.857 (active)
same,normalized growth,"S. cerevisiae deletion strains, locus YKR026C, strain gcn3, stronger effect = lower value",1
same,normalized growth,"S. cerevisiae deletion strains, locus YKR091W, strain srl3, stronger effect = lower value",1
same,normalized growth,"S. cerevisiae deletion strains, locus YLL001W, strain dnm1, stronger effect = lower value",0.994
same,normalized growth,"S. cerevisiae deletion strains, locus YLL026W, stronger effect = lower value",0.995
same,normalized growth,"S. cerevisiae deletion strains, locus YLL041C, strain sdh2, stronger effect = lower value",0.996
same,normalized growth,"S. cerevisiae deletion strains, locus YLR027C, strain aat2, stronger effect = lower value",0.968
same,normalized growth,"S. cerevisiae deletion strains, locus YLR039C, strain RIC1, stronger effect = lower value",0.848
same,normalized growth,"S. cerevisiae deletion strains, locus YLR058C, strain SHM2, stronger effect = lower value",0.978
same,normalized growth,"S. cerevisiae deletion strains, locus YLR102C, strain apc9, stronger effect = lower value",1.01
same,normalized growth,"S. cerevisiae deletion strains, locus YLR113W, strain HOG1, stronger effect = lower value",0.571 (active)
same,normalized growth,"S. cerevisiae deletion strains, locus YLR221C, strain rsa3, stronger effect = lower value",0.95
same,normalized growth,"S. cerevisiae deletion strains, locus YLR258W, strain gsy2, stronger effect = lower value",1
same,normalized growth,"S. cerevisiae deletion strains, locus YLR262C, strain YPT6 (second series), stronger effect = lower value",0.981
same,normalized growth,"S. cerevisiae deletion strains, locus YLR262C, strain YPT6, stronger effect = lower value",0.877
same,normalized growth,"S. cerevisiae deletion strains, locus YLR268W, strain sec22, stronger effect = lower value",0.854 (active)
same,normalized growth,"S. cerevisiae deletion strains, locus YLR320W, strain mms22, stronger effect = lower value",0.942
same,normalized growth,"S. cerevisiae deletion strains, locus YLR330W, strain CHS5, stronger effect = lower value",0.908 (active)
same,normalized growth,"S. cerevisiae deletion strains, locus YLR342W, strain FKS1 (second series), stronger effect = lower value",0.753 (active)
same,normalized growth,"S. cerevisiae deletion strains, locus YLR342W, strain FKS1, stronger effect = lower value",0.978
same,normalized growth,"S. cerevisiae deletion strains, locus YLR357W, strain rsc2, stronger effect = lower value",0.922
same,normalized growth,"S. cerevisiae deletion strains, locus YLR370C, strain arc18, stronger effect = lower value",0.978
same,normalized growth,"S. cerevisiae deletion strains, locus YLR371W, strain rom2, stronger effect = lower value",0.882 (active)
same,normalized growth,"S. cerevisiae deletion strains, locus YLR384C, strain iki3, stronger effect = lower value",0.98
same,normalized growth,"S. cerevisiae deletion strains, locus YLR418C, strain cdc73, stronger effect = lower value",0.565 (active)
same,normalized growth,"S. cerevisiae deletion strains, locus YML016C, strain PPZ1, stronger effect = lower value",0.974
same,normalized growth,"S. cerevisiae deletion strains, locus YML032C, strain rad52, stronger effect = lower value",0.962
same,normalized growth,"S. cerevisiae deletion strains, locus YML120C, strain ndi1, stronger effect = lower value",1.01
same,normalized growth,"S. cerevisiae deletion strains, locus YML124C, strain tub3, stronger effect = lower value",1
same,normalized growth,"S. cerevisiae deletion strains, locus YMR058W, strain fet3, stronger effect = lower value",0.944
same,normalized growth,"S. cerevisiae deletion strains, locus YMR078C, strain ctf18, stronger effect = lower value",0.997
same,normalized growth,"S. cerevisiae deletion strains, locus YMR125W, strain sto1, stronger effect = lower value",1.02
same,normalized growth,"S. cerevisiae deletion strains, locus YMR129W, stronger effect = lower value",0.986
same,normalized growth,"S. cerevisiae deletion strains, locus YMR205C, strain PFK2, stronger effect = lower value",0.994
same,normalized growth,"S. cerevisiae deletion strains, locus YMR223W, strain ubp8, stronger effect = lower value",0.893 (active)
same,normalized growth,"S. cerevisiae deletion strains, locus YMR231W, strain pep5, stronger effect = lower value",0.987
same,normalized growth,"S. cerevisiae deletion strains, locus YMR263W, strain SAP30, stronger effect = lower value",0.892
same,normalized growth,"S. cerevisiae deletion strains, locus YMR307W, strain GAS1, stronger effect = lower value",0.675
same,normalized growth,"S. cerevisiae deletion strains, locus YNL067W, strain RPL9B, stronger effect = lower value",0.901
same,normalized growth,"S. cerevisiae deletion strains, locus YNL071W, strain lat1, stronger effect = lower value",0.945
same,normalized growth,"S. cerevisiae deletion strains, locus YNL128W, strain TEP1, stronger effect = lower value",0.864
same,normalized growth,"S. cerevisiae deletion strains, locus YNL153C, strain GIM3, stronger effect = lower value",0.806 (active)
same,normalized growth,"S. cerevisiae deletion strains, locus YNL183C, strain NPR1, stronger effect = lower value",0.357 (active)
same,normalized growth,"S. cerevisiae deletion strains, locus YNL209W, strain ssb2, stronger effect = lower value",0.949
same,normalized growth,"S. cerevisiae deletion strains, locus YNL233W, strain BNI4, stronger effect = lower value",0.795 (active)
same,normalized growth,"S. cerevisiae deletion strains, locus YNL248C, strain rpa49, stronger effect = lower value",0.995
same,normalized growth,"S. cerevisiae deletion strains, locus YNL250W, strain rad50, stronger effect = lower value",0.942
same,normalized growth,"S. cerevisiae deletion strains, locus YNL271C, strain bni1, stronger effect = lower value",0.978
same,normalized growth,"S. cerevisiae deletion strains, locus YNL298W, strain CLA4, stronger effect = lower value",0.965
same,normalized growth,"S. cerevisiae deletion strains, locus YNL307C, strain MCK1, stronger effect = lower value",0.779 (active)
same,normalized growth,"S. cerevisiae deletion strains, locus YNL322C, strain KRE1 (second series), stronger effect = lower value",1
same,normalized growth,"S. cerevisiae deletion strains, locus YNL322C, strain KRE1, stronger effect = lower value",0.918 (active)
same,normalized growth,"S. cerevisiae deletion strains, locus YNR049C, strain mso1, stronger effect = lower value",0.997
same,normalized growth,"S. cerevisiae deletion strains, locus YNR052C, strain pop2, stronger effect = lower value",1
same,normalized growth,"S. cerevisiae deletion strains, locus YOL006C, strain TOP1, stronger effect = lower value",0.52 (active)
same,normalized growth,"S. cerevisiae deletion strains, locus YOL012C, strain htz1",0.318
same,normalized growth,"S. cerevisiae deletion strains, locus YOL147C, strain pex11, stronger effect = lower value",1
same,normalized growth,"S. cerevisiae deletion strains, locus YOR001W, strain rrp6, stronger effect = lower value",0.935
same,normalized growth,"S. cerevisiae deletion strains, locus YOR061W, strain CKA2, stronger effect = lower value",0.955
same,normalized growth,"S. cerevisiae deletion strains, locus YOR069W, strain VPS5, stronger effect = lower value",0.997
same,normalized growth,"S. cerevisiae deletion strains, locus YOR070C, strain gyp1, stronger effect = lower value",0.968
same,normalized growth,"S. cerevisiae deletion strains, locus YOR080W, strain dia2, stronger effect = lower value",0.984
same,normalized growth,"S. cerevisiae deletion strains, locus YOR083W, strain WHI5, stronger effect = lower value",0.984
same,normalized growth,"S. cerevisiae deletion strains, locus YOR106W, strain vam3, stronger effect = lower value",0.984
same,normalized growth,"S. cerevisiae deletion strains, locus YOR136W, strain idh2, stronger effect = lower value",0.976
same,normalized growth,"S. cerevisiae deletion strains, locus YOR144C, strain elg1, stronger effect = lower value",1.01
same,normalized growth,"S. cerevisiae deletion strains, locus YOR184W, strain ser1, stronger effect = lower value",0.883
same,normalized growth,"S. cerevisiae deletion strains, locus YOR231W, strain MKK1, stronger effect = lower value",0.54 (active)
same,normalized growth,"S. cerevisiae deletion strains, locus YOR265W, strain rbl2, stronger effect = lower value",1.02
same,normalized growth,"S. cerevisiae deletion strains, locus YOR270C, strain vph1, stronger effect = lower value",1.02
same,normalized growth,"S. cerevisiae deletion strains, locus YOR290C, strain snf2, stronger effect = lower value",0.997
same,normalized growth,"S. cerevisiae deletion strains, locus YOR316C, strain cot1, stronger effect = lower value",1.01
same,normalized growth,"S. cerevisiae deletion strains, locus YPL051W, strain arl3, stronger effect = lower value",0.962
same,normalized growth,"S. cerevisiae deletion strains, locus YPL055C, strain LGE1, stronger effect = lower value",0.784
same,normalized growth,"S. cerevisiae deletion strains, locus YPL078C, strain atp4, stronger effect = lower value",1.01
same,normalized growth,"S. cerevisiae deletion strains, locus YPL106C, strain sse1, stronger effect = lower value",0.971
same,normalized growth,"S. cerevisiae deletion strains, locus YPL240C, strain hsp82, stronger effect = lower value",0.998
same,normalized growth,"S. cerevisiae deletion strains, locus YPL241C, strain CIN2, stronger effect = lower value",0.981
same,normalized growth,"S. cerevisiae deletion strains, locus YPL256C, strain CLN2, stronger effect = lower value",0.421 (active)
same,normalized growth,"S. cerevisiae deletion strains, locus YPR119W, strain clb2, stronger effect = lower value",1.01
same,normalized growth,"S. cerevisiae deletion strains, locus YPR141C, strain kar3, stronger effect = lower value",0.978
same,normalized growth,"S. cerevisiae deletion strains, locus YPR163C, strain tif3, stronger effect = lower value",0.956
same,normalized growth,"S. cerevisiae deletion strains, locus YPR167C, strain met16, stronger effect = lower value",1.01
same,normalized growth,"S. cerevisiae deletion strains, strain wtn01, stronger effect = lower value",0.86 (active)
same,normalized growth,"S. cerevisiae strains, strain wild type, stronger effect = lower value",0.815 (active)
